Activity calls are given as the source filed them. Unless noted, how the calls were made is not given here.
Tests used:
[1] = compound effects on lung adenocarcinoma cell viability – A549, calcein-AM fluorescence, 48 h, basal, profiling panel (AID 1162); conditions: higher = more signal; further: test concentration not given here
[2] = compound effects on differentiated 3T3-L1 adipocyte viability – cell-based, 3T3-L1 adipocytes, calcein-AM fluorescence, 48 h, basal, profiling panel (AID 1163); conditions: 3T3-L1 adipocytes viability, higher = more signal; further: test concentration not given here
[3] = compound effects on hepatocellular carcinoma cell viability – HepG2, calcein-AM fluorescence, 48 h, basal, profiling panel (AID 1164); conditions: higher = more signal; further: test concentration not given here
[4] = compound effects on multiple myeloma cell viability – MM1S, calcein-AM fluorescence, 48 h, basal, profiling panel (AID 1165); conditions: higher = more signal; further: test concentration not given here
[5] = calcein-AM signal in unstimulated myeloma cells – cell-based, calcein-AM fluorescence, 48 h, PK04 Diversity Set, profiling panel (AID 1166); conditions: RPMI8226 myeloma viability, higher = more signal;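 further: cells grown under basal conditions without added stimulus; test concentration not given here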
[6] = JC-1 mitochondrial signal, unstimulated HepG2 cells – cell-based, JC-1 fluorescence, 24 h, 100 nL compound, profiling panel (AID 1167); conditions: HepG2 mitochondrial potential, higher = more signal; further: test concentration not given here
[7] = JC-1 mitochondrial signal, unstimulated adipocytes – cell-based, JC-1 fluorescence, 3T3-L1 adipocytes, 24 h, 100 nL compound, profiling panel (AID 1168); conditions: JC-1 mitochondrial fluorescence, higher = more signal, called active from +8 up or from −8 down; further: test concentration not given here
[8] = JC-1 mitochondrial signal, unstimulated myeloma cells – cell-based, JC-1 fluorescence, RPMI8226, 24 h, 100 nL compound, profiling panel (AID 1169); conditions: JC-1 mitochondrial potential fluorescence, higher = more signal; further: test concentration not given here
[9] = JC-1 mitochondrial signal, unstimulated MM1S myeloma – cell-based, JC-1 fluorescence, 24 h, 100 nL compound, profiling panel (AID 1170); conditions: MM1S mitochondrial potential, higher = more signal; further: test concentration not given here
[10] = resazurin metabolic signal in A549 cells – cell-based, resazurin fluorescence, 24 h, PK04 Diversity Set, profiling panel (AID 1171); conditions: A549 viability, higher = more signal, called active from +8 up or from −8 down; further: test concentration not given here
[11] = resazurin metabolic signal in HepG2 cells – cell-based, resazurin fluorescence, 24 h, PK04 Diversity Set, profiling panel (AID 1172); conditions: HepG2 viability, higher = more signal; further: test concentration not given here
[12] = budding yeast growth changes without added modifier – OD600, strain BY4716, 24 h, basal condition, primary screen (AID 1173); conditions: S. cerevisiae BY4716 growth, OD600, 24 h; higher = more signal, called active from +8 up or from −8 down
[13] = viability profiling in MM1S myeloma cells – cell-based, resazurin fluorescence, basal, 24 h, PK04 Diversity Set, profiling panel (AID 1174); conditions: higher = more signal, called active from +8 up or from −8 down; further: test concentration not given here
[14] = molecular target: Dihydroorotate dehydrogenase (quinone), mitochondrial (Plasmodium falciparum (isolate 3D7)) (UniProt Q08210); experiment: inhibition of P. falciparum DHODH – biochemical, C-terminal His tag, absorbance 600 nm, primary screen (AID 1175); conditions: PfDHODH enzyme, DCIP absorbance 600 nm; higher = more signal, called active from +8 up or from −8 down;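 further: recombinant parasite enzyme with a five histidine tag at its C terminus; test concentration not given here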
Dihydroorotate dehydrogenase (quinone), mitochondrial (Plasmodium falciparum (isolate 3D7)), sequence (Q08210 whole entry, looked up): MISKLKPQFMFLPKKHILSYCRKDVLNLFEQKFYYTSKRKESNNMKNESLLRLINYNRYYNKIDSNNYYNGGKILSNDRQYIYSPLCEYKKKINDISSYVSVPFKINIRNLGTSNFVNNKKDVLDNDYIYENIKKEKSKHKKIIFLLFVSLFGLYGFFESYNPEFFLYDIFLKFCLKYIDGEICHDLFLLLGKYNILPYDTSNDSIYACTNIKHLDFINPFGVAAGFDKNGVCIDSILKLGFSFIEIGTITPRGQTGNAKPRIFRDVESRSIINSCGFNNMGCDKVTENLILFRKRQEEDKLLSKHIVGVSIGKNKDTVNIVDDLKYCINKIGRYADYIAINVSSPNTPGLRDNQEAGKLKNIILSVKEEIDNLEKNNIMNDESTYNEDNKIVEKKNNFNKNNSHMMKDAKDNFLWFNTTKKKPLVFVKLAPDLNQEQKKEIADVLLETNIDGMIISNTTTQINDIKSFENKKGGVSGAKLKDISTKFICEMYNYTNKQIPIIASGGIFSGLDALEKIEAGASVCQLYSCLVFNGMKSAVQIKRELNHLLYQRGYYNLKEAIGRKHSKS

[15] = inhibition of PAO1 biofilm formation – strain PAO1, LB-PBS medium, absorbance 600 nm, primary screen (AID 1176); further: test concentration not given here; conditions: P. aeruginosa PAO1 growth/biofilm, A600, 12 h; higher = more signal
[16] = growth modulation of vineyard yeast isolate – strain RM11-1a, OD600, basal, 24 h, primary screen (AID 1177);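 further: cultures grown under basal conditions with no added stressor; test concentration not given here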; conditions: S. cerevisiae RM11-1a growth, OD600, 24 h; higher = more signal, called active from +8 up or from −8 down
[17] = growth of efflux-deficient E. coli DRC39 – strain DRC39, OD650, 24 h, E. coli filamentation inducers, primary screen (AID 1178);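 further: growth measured as culture turbidity by optical density at 650 nm; test concentration not given here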; conditions: E. coli DRC39 acrAB, higher = more signal, called active from +8 up or from −8 down
[18] = growth of efflux-deficient E. coli DRC39 – strain DRC39, OD650, 48 h, E. coli filamentation inducers, primary screen (AID 1179);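 further: screen aims at cell division blockers that make cells filament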; conditions: E. coli DRC39 delta-acrAB growth, higher = more signal, called active from +8 up or from −8 down
[19] = viability profiling in RPMI8226 myeloma cells – cell-based, resazurin fluorescence, basal, 24 h, PK04 Diversity Set, profiling panel (AID 1180); conditions: higher = more signal;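 further: RPMI8826 multiple myeloma cell line at 5000 cells per well; test concentration not given here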
[20] = molecular target: E3 ubiquitin-protein ligase XIAP (Homo sapiens) (UniProt P98170); experiment: small molecules binding XIAP protein – biophysical, small-molecule microarray, fluorescence 635 nm, primary screen (AID 1181); conditions: higher = more signal;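 further: score merges 667 nm emission and signal to noise over triplicate slides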
E3 ubiquitin-protein ligase XIAP (Homo sapiens), sequence (P98170 whole entry, looked up): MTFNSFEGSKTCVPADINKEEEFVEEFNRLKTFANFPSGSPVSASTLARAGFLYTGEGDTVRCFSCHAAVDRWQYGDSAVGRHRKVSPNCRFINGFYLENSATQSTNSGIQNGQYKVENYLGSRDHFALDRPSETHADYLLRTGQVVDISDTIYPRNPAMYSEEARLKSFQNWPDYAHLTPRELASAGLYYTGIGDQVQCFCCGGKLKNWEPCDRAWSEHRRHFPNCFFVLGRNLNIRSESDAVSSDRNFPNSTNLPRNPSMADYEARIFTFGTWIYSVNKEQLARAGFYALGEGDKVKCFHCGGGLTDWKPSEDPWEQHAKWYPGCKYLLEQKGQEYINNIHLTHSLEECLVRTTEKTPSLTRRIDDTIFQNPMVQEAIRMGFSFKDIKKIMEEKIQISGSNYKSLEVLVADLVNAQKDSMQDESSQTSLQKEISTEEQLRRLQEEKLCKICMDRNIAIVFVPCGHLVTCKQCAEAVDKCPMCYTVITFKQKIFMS

Structure (SMILES)	z-score [1]	z-score [2]	z-score [3]	z-score [4]	z-score [5]	z-score [6]	z-score [7]	z-score [8]	z-score [9]	z-score [10]	z-score [11]	z-score [12]	z-score [13]	composite z-score [14]	z-score [15]	z-score [16]	z-score [17]	z-score [18]	z-score [19]	composite z-score [20]
CN(C)CCCN1C(=O)[C@@]2(c3ccc([N+](=O)[O-])cc3)CC(=O)N(C3CCCCC3)[C@@H]2c2ccc(CO)cc21	-0.397	0.962	-0.816	-0.0337	0.505	0.446	-0.274 (inactive)	0.764	-0.725	0.572 (inactive)	1.57	-1.28 (inactive)	1.11 (inactive)	-3.88 (inactive)	-0.6 (inactive)	-1.45 (inactive)	0.244 (inactive)	0.876 (inactive)	1.12	-0.0374
CCCCCCC#C[Si](O[C@H](c1ccccc1)c1cn([C@H](C)c2ccccc2)nn1)(C(C)C)C(C)C	-0.577	-1.2	0.0417	0.227	0.0204	3.36	-0.0744 (inactive)	-0.846	-1.19	2.74 (inactive)	1.94	0.243 (inactive)	2.59 (inactive)	-0.204 (inactive)	-0.443 (inactive)	0.53 (inactive)	-0.0375 (inactive)	0.622 (inactive)	3.6	-0.359
[N-]=[N+]=Nc1ccccc1[C@H]1OC(c2ccc(OCCCO)cc2)=N[C@@]1(CCS(=O)(=O)c1ccccc1)C(=O)N1CCOCC1	0.412	-0.0376	0.402	-0.655	-0.184	-1.34	-0.392 (inactive)	-0.666	-1.47	-0.913 (inactive)	-0.512	0.917 (inactive)	-1.45 (inactive)	0.499 (inactive)	1.75 (inactive)	1.45 (inactive)	0.713 (inactive)	0.187 (inactive)	-1.33	0.389
C=CCN1C(=O)[C@@]2(O[C@@H](CCO)[C@H]([Si](C)(C)c3ccc(OC)cc3)[C@H]2C)c2cc(N3C(=O)COc4ccccc43)ccc21	-3.41	-0.967	-4.72	-2.74	-4.33	-2.17	2.78 (inactive)	-1.01	-2.24	-5.02 (inactive)	-6.28	0.445 (inactive)	-8.85 (active)	0.428 (inactive)	-0.258 (inactive)	3.31 (inactive)	1.09 (inactive)	0.338 (inactive)	-6.27	-0.031
O=C(N1CCCCC1)[C@]1(CCS(=O)(=O)c2ccccc2)N=C(c2ccc(OCCCO)cc2)O[C@@H]1c1ccccc1	-1.64	1.68	-0.663	-1.5	-3.65	-0.0371	-0.136 (inactive)	-1.1	-0.751	-1.32 (inactive)	0.0192	-0.678 (inactive)	-2.49 (inactive)	0.813 (inactive)	-0.345 (inactive)	0.525 (inactive)	0.779 (inactive)	-0.385 (inactive)	-1.61	0.0257
O=C1OCC=C[C@H]2OC34C=CCN(c5ccc6ccccc6c5)C(=O)[C@H]3N(CCO)C(=O)[C@@H]4[C@@H]12 (stereo not given in full)	0.594	-0.355	0.379	-0.102	-0.29	-0.542	-0.252 (inactive)	1.02	-0.161	-0.0805 (inactive)	-0.147	-0.204 (inactive)	0.0073 (inactive)	-1.47 (inactive)	-0.649 (inactive)	0.195 (inactive)	-0.246 (inactive)	-0.118 (inactive)	0.403	0.0896
C=CC[C@@]1(C(=O)NCCN2CCOCC2)N=C(c2ccc(OCCCO)cc2)O[C@@H]1c1ccccc1CN=[N+]=[N-]	-0.0982	1.56	0.88	-2.94	-1.03	1.86	-0.224 (inactive)	-0.129	-0.029	-0.468 (inactive)	-0.0014	-1.4 (inactive)	0.331 (inactive)	0.45 (inactive)	0.466 (inactive)	-0.425 (inactive)	0.677 (inactive)	-0.498 (inactive)	-0.354	0.272
C=C[C@H](C)[C@H](OC(=O)Nc1ccc(OC)cc1)c1ccc(O)c2ccccc12	-0.697	0.256	-1.87	-2.98	-4.25	-3.3	-1 (inactive)	-1.03	-2.07	-0.232 (inactive)	-0.475	-18.5 (active)	-2.68 (inactive)	-1.79 (inactive)	0.908 (inactive)	-17 (active)	0.405 (inactive)	-0.0111 (inactive)	-2.21	-0.003
C=C(C(=O)CC[C@@H](OC(=O)c1cccnc1)c1ccc(OCCO)cc1)C(C)C	-1.9	-1.63	-3.17	-3.39	-1.9	-0.959	-0.0274 (inactive)	-0.304	-1.41	-1.34 (inactive)	-0.706	-18.4 (active)	-0.446 (inactive)	-3.83 (inactive)	0.907 (inactive)	-22.2 (active)	-0.706 (inactive)	-0.694 (inactive)	-1.56	-0.184

Reference: PubChem BioAssay
